Source: PubChem (National Center for Advancing Translational Sciences (NCATS))
TDP1 cell noCPT = qHTS for Inhibitors of human tyrosyl-DNA phosphodiesterase 1 (TDP1): qHTS in cells in absence of CPT. Potency, µM (doses to about 46.2 µM), usual class: inhibitors. 420,000 compounds, 15% hits. DT40 Tdp1-/- hTDP1 cells, no CPT, ATP luminescence, 48 h; note: nearly all actives have a fitted effect of over 55% in size
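DT40 Tdp1-/-;hTDP1 cells, no CPT (DMSO vehicle only), 400 cells/well; compounds pin-transferred; ≥48 hr, 37 °C; CellTiter-Glo 30 min RT dark, luminescence read.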
TDP1 cell CPT = growth inhibition of DT40 Tdp1-/-;hTDP1 cells with camptothecin (screen for TDP1 inhibitors) | AID 686979 | 420,000 compounds, 12% hits | Potency, µM (series often up to 46.2 µM), usual class: inhibitors | chicken DT40 Tdp1-/-;hTDP1 cells + 20 nM CPT, ATP luminescence, 48 h; note: nearly all actives have a fitted effect of over 55% in size
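Chicken DT40 Tdp1-/- cells complemented with human TDP1, 400 cells/well, exposed to compounds plus 20 nM camptothecin for at least 48 h at 37 C; viability read as ATP content by CellTiter-Glo luminescence.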
ClpP mod = qHTS Assay for Activators of ClpP; ATP-dependent Clp protease proteolytic subunit (Bacillus subtilis (strain 168)), P80244; purified B. subtilis ClpP, FRET peptide cleavage, 20 min; Potency, µM (titrated, usually from 57.5 µM); 340,000 compounds, 1.9% hits; AID 651965, 2013; active = well fitted falling curve with a large enough effect; inconclusive = small, poorly fitted or top-dose-only effect; inactive = no such curve, though single readings can be large or run the other way; note: the source files actives as falling curves though it sought activators and does not explain the sign; nearly all actives have a fitted effect of over 65% in size
Target sequence (P80244 whole entry, looked up): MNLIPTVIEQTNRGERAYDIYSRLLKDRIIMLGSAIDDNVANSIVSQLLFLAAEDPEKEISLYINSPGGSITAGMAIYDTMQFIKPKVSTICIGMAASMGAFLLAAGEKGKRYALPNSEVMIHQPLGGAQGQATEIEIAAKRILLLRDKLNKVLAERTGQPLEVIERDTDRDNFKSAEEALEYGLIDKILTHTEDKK
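Buffer: 100 mM Tris/HCl pH8, 100 mM KCl, 0.05% low protease BSA, 2.5% glycerol, 0.01% Tween-20. ClpP 10 microg/mL final; 20 min RT; delta FRET normalized to ADEP and DMSO controls.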
DRD3 antagonist = blocks the human D3 dopamine receptor; P35462; D3R cells, DiscoveRx beta-arrestin luminescence, antagonist mode; hits give low values; max response, negative = inhibition, %; 360,000 compounds, 2.5% hits; AID 652054; in the data active = max response below about -50%; inconclusive = no clear call, values can overlap the other calls
Target sequence (P35462 whole entry, looked up): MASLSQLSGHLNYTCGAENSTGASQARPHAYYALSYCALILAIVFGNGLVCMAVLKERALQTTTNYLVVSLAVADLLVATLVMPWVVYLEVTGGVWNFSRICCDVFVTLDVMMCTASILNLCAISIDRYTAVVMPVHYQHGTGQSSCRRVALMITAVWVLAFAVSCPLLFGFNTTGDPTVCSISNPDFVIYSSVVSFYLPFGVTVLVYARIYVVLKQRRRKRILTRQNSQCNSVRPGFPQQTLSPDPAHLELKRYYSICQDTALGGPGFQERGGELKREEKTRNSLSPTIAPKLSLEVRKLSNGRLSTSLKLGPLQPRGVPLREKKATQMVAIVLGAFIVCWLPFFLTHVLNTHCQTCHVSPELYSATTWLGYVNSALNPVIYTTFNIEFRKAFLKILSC
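Cells expressing the human receptor were seeded at 1500 cells/well, incubated overnight at 37 degrees C in 5% CO2, then exposed to library compounds with dopamine controls for 90 minutes at 37 degrees C before luminescent detection.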
IL-1B inflam inh = inhibitors of inflammasome signaling (IL-1 beta secretion) | THP-1 LPS/ATP IL-1B secretion, AlphaLISA, 16 h; hits give low values | activity change, % at 57.5 µM | 360,000 compounds, 4.7% hits; in the data active = activity change below about -50%; inconclusive = mostly about -30% to -49%
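THP-1 cells pretreated 1 hr with compounds (up to 57.5 uM final), then stimulated with LPS (250 ng/mL final) plus ATP (1.25 mM final); secreted IL-1B measured by AlphaLISA after 16 hr, decreased signal indicating inhibition.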
D3 ag = activates the human D3 dopamine receptor | P35462 | 410,000 compounds, 0.58% hits | AID 652048 | D3R DiscoveRx beta-arrestin cells, luminescence, 90 min | max activation, %; in the data active = max activation above about 30%
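Agonist mode: compounds and dopamine controls were applied to plated cells for 90 min at 37 degrees C after an overnight attachment at 1500 cells/well. Luminescent read-out followed 30 - 60 minutes at room temperature with DiscoveRx detection reagent.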
Each line names hits and unclear results; the compound was inactive in the other large screens. A selection: hits, their analogues and other compounds. The true share with any hit is near 21%. Unless noted, calls come from the whole dose curve; as a rule, active = well fitted inhibition curve with a large enough effect; inconclusive = small, poorly fitted or top-dose-only effect; inactive = flat fitted curve, though single readings scatter.

COC(=O)c1ccc(C2c3c(-c4ccccc4O)n[nH]c3C(=O)N2Cc2cccnc2)cc1 (centres undefined)	TDP1 cell noCPT inconclusive, TDP1 cell CPT inconclusive (no result: DRD3 antagonist, IL-1B inflam inh)
CC1(C(=O)Nc2cnc3ccccc3c2)CCN1Cc1ccc(OC(F)(F)F)cc1 (centres undefined)	TDP1 cell noCPT inconclusive, TDP1 cell CPT inconclusive
CCOc1cc(CNc2ncn[nH]2)ccc1OCC(=O)NC(C)(C)C	none
COc1cc(/C=C(\NC(=O)c2ccccc2)C(=O)Nc2nccs2)ccc1OC(C)=O	none
COC(=O)[C@@H]1C[C@@H](c2ccccc2)[C@H](C)C1(C)C	TDP1 cell noCPT inconclusive, TDP1 cell CPT inconclusive, ClpP mod inconclusive
COc1ccc(OC)c(N(CC(=O)NC2CCCCCC2)S(=O)(=O)c2ccc(C)cc2)c1	TDP1 cell noCPT 23µM, TDP1 cell CPT 23µM
COc1ccc(/C=N/NC(=O)CCn2nc(C)cc2C)cc1O	none
CCOc1ccc(-n2c(C)cc(/C=N/N(C)C)c2C)cc1	TDP1 cell noCPT 7.3µM, TDP1 cell CPT 9.2µM
NS(=O)(=O)c1ccc(S(=O)(=O)N2CCN(c3nc(-c4ccccc4)nc4ccccc34)CC2)cc1	TDP1 cell noCPT inconclusive, TDP1 cell CPT inconclusive (no result: DRD3 antagonist, IL-1B inflam inh, D3 ag)
CCOc1ccc(S(=O)(=O)Nc2ccc3c(c2)n(C)c(=O)n3C)cc1	TDP1 cell noCPT 7.31µM, TDP1 cell CPT inconclusive (no result: ClpP mod)
CCSc1ncc(Cl)c(C(=O)Nc2ccc(S(=O)(=O)Nc3ncccn3)cc2)n1	none
COc1ccc(CCN(C)C2CCCN(S(=O)(=O)c3ccccc3F)C2)cc1OC (centres undefined)	none
CC(SC1=NCCS1)C(=O)Nc1nnc(-c2ccc(F)cc2)s1 (centres undefined)	IL-1B inflam inh -53
Cc1ccc(Oc2nc3ccccn3c(=O)c2/C=C(\C#N)c2nc3ccccc3s2)c(C)c1	TDP1 cell noCPT 4.1µM, TDP1 cell CPT 12µM (no result: DRD3 antagonist, IL-1B inflam inh)
COc1cccc(CN2CCC2(C)C(=O)Nc2ccc(Cl)c(Cl)c2)c1F (centres undefined)	TDP1 cell noCPT inconclusive, TDP1 cell CPT 21µM
COc1ccc(N(C)S(=O)(=O)c2cccc(C(=O)Nc3ccc(-n4cnnn4)cc3)c2)cc1	TDP1 cell noCPT 18µM, TDP1 cell CPT 18µM
O=C(Cc1ccc(Cl)c(Cl)c1)Nc1ccccc1N1CCOCC1	TDP1 cell noCPT inconclusive, TDP1 cell CPT 23µM (no result: ClpP mod)
CCOC(=O)N1CCC(NC(=O)c2ccccc2C(=O)O)CC1	none (no result: ClpP mod)
c1cc(-c2cc3nc(NCC4CC4)ccn3n2)ccc1OCCN1CCOCC1	TDP1 cell noCPT 23.1µM, TDP1 cell CPT 23.1µM
COc1ccc(-n2ncc3c(NCC(C)C)ncnc32)cc1	TDP1 cell noCPT inconclusive, TDP1 cell CPT inconclusive, ClpP mod 32µM
COc1ccc2[nH]c3c4c(ccc3c2c1)C(=O)C=CC4=O	TDP1 cell noCPT 0.26µM, TDP1 cell CPT 0.23µM, DRD3 antagonist -105, IL-1B inflam inh -77
CC(=O)c1ccc(OCCNS(=O)(=O)c2ccc(-n3cnnn3)cc2)cc1	TDP1 cell CPT inconclusive
COCCCNC(=O)c1sc2ncn(CC(=O)Nc3ccc(C)c(Cl)c3)c(=O)c2c1C	TDP1 cell noCPT 21µM, TDP1 cell CPT inconclusive (no result: ClpP mod)
CCOC(=O)C1CCN(CCC(=O)Nc2cccc(Cl)c2)CC1	DRD3 antagonist -55.6, IL-1B inflam inh inconclusive
O=C(C1CCCN(S(=O)(=O)c2ccc(F)cc2)C1)N(Cc1cccs1)C1CC1 (centres undefined)	TDP1 cell noCPT 18µM, TDP1 cell CPT 13µM
O=C(NCCNC(=O)c1ccccn1)c1ccccc1	none (no result: ClpP mod)
COc1ccc(NC(=O)CN2C(=O)c3ccccc3S2(=O)=O)cc1S(=O)(=O)N1CCOCC1	none
Cc1ccc(C(CC(=O)Nc2cc(C)cc(C)c2)N2Cc3ccccc3C2=O)cc1 (centres undefined)	TDP1 cell noCPT 23µM, TDP1 cell CPT 15µM (no result: DRD3 antagonist, IL-1B inflam inh)
COc1ccc(CCNC(=O)c2c[nH]c3ccc(F)cc3c2=O)cc1OC	TDP1 cell noCPT 13µM, TDP1 cell CPT inconclusive
Oc1c(Cl)cc(Cl)cc1CNc1ccc(Br)cn1	DRD3 antagonist -55, IL-1B inflam inh -85
COc1ccc(Cl)cc1S(=O)(=O)NCc1nc2nc(C)cc(C)n2n1	none
NS(=O)(=O)c1ccc(NC2=CC(=O)C(=O)c3ccccc32)cc1	TDP1 cell noCPT 2.6µM, TDP1 cell CPT 8.2µM, DRD3 antagonist -53, IL-1B inflam inh -78 (no result: ClpP mod)
CSCCC(NC(=O)COc1ccccc1)C(=O)N1CCCC(C)C1 (centres undefined)	none
Cc1cc(C(=O)COC(=O)c2ccc([N+](=O)[O-])o2)c(C)n1CC1CCCO1 (centres undefined)	TDP1 cell noCPT inconclusive, TDP1 cell CPT 23.1µM
O=C(NC(c1ccc(Cl)cc1)c1cnccn1)C1CCN(Cc2ccc(Oc3ccccc3)cc2)CC1 (centres undefined)	TDP1 cell noCPT 16µM, TDP1 cell CPT 15µM, DRD3 antagonist inconclusive (no result: IL-1B inflam inh)
CC(C)N(CCO)Cc1nc(C(c2ccccc2)c2ccccc2)no1	TDP1 cell noCPT inconclusive
O=C(C1CCCN1S(=O)(=O)c1cccc2cccnc12)N1CCc2ccccc21 (centres undefined)	TDP1 cell noCPT inconclusive, TDP1 cell CPT inconclusive
N#CCc1c(C#N)c(N)nc(N2CCN(S(=O)(=O)c3ccccc3)CC2)c1C#N	TDP1 cell noCPT 16µM, TDP1 cell CPT 8.2µM, ClpP mod inconclusive
O=C(O)c1ccc(NS(=O)(=O)c2ccc(Cl)c(C(=O)Nc3ccccc3[N+](=O)[O-])c2)cc1	none
O=Cc1cccnc1SCc1ccccc1	TDP1 cell noCPT 1.5µM, TDP1 cell CPT 2.3µM (no result: ClpP mod)
CC1(C)CC(=O)C=C(c2cccnc2)C1	none
